From PubChem BioAssay
GRP78 ERSR act: qHTS for Inducers of the Endoplasmic Reticulum Stress Response (ERSR) in Human Glioma: qHTS; U87-MG GRP78 promoter luciferase reporter, 16 h; Potency, µM, usual class: activators; hit rate 0.02% among 420,000; further: series mostly up to about 76 µM; nearly all actives have a fitted effect of over 35% in size
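Stably transfected U87-MG human glioma cells carrying a GRP78-based luminescent sensor were seeded at 1000 cells/well, pin-dosed with compounds and incubated 16 h. Luciferase reagent was then added, and end-point luminescence was read after 10 min at room temperature.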
G9a inh: qHTS Assay for Inhibitors of Histone Lysine Methyltransferase G9a | G9a H3K9 monomethylation, AlphaScreen, 2 h | Potency, µM (titrated, usually from 102 µM), actives largely listed as inhibitors | hit rate 8.8% among 350,000 | AID 504332, 2011; further: nearly all actives have a fitted effect of over 75% in size
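Enzyme 20 nM + cpd, 15 min RT; add b-H3K9 pep 500 nM / SAM 20 uM; 2 h RT; anti-H3K9me1 Ab 0.5 ug/mL + SA donor / anti-rabbit acceptor beads 20 ug/mL each, 10 min; AlphaScreen read.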
VDR inh: Inhibitors of the vitamin D receptor (VDR): qHTS; Vitamin D3 receptor (Homo sapiens), P11473; VDR-SRC2-3 peptide fluorescence polarization, 2 h; Potency, µM, hits mostly inhibitors; hit rate 0.93% among 400,000; AID 504847, 2011
Target sequence (P11473 whole entry, looked up): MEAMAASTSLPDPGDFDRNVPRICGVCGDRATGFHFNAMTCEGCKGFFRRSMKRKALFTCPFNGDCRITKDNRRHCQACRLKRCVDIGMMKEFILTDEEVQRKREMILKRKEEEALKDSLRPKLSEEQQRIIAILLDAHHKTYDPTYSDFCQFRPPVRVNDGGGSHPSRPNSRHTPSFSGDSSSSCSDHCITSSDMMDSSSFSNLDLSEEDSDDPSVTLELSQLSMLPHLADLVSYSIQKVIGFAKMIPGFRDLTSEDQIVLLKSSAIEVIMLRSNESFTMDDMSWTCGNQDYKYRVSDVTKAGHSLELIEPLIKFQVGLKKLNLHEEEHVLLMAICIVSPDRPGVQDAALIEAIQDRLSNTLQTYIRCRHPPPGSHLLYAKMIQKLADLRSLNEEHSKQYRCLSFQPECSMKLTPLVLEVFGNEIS
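The screen uses fluorescence polarization to detect compounds that interfere with recruitment of the SRC2-3 coactivator peptide to VDR; plates are read after 2 h at room temperature.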
ALOX12 inh: Primary qHTS assay for inhibitors of human arachidonate 12S-lipoxygenase (ALOX12): Round 2. Polyunsaturated fatty acid lipoxygenase ALOX12 (Homo sapiens), P18054. purified 12hLO, xylenol orange hydroperoxide absorbance. Potency, µM (doses to about 108 µM), usual class: inhibitors. hit rate 1.1% among 580,000. AID 1671190, 2021
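Hydroperoxide product was detected by ferrous iron/xylenol orange as the 573 to 405 nm absorbance ratio. Arachidonic acid at 40 uM (final) was turned over for 30 min at room temperature by 150 nM human 12hLO, pH 7.0 Hepes buffer, after 15 min compound preincubation.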
Sfp PPTase inh: qHTS Assay for Inhibitors of Bacillus subtilis Sfp phosphopantetheinyl transferase (PPTase); Biochemical Sfp PPTase activity, qHTS; Potency, µM, actives largely listed as inhibitors; hit rate 3.5% among 310,000; AID 1490, 2009;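 further: the enzyme is Sfp with the accession as filed and its product quenches rhodamine fluorescence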
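Sfp 15 nM + cpd, 15 min RT; start w/ rhodamine-CoA 5 uM, BHQ-2-YbbR 12.5 uM (final); 50 mM Hepes pH 7.6, 10 mM MgCl2, 0.01% NP-40, 0.01% BSA; read 525/598 nm at 0 and 30 min.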
Numbers stand for hits; n = inactive; u = inconclusive; x = not tested or not shown; [ ] = remark or other dose. The sample as a whole holds a higher share of hits than the screen did. The call rests on the fitted dose curve; in most records, active means well fitted curve in the direction sought with a large enough effect; inconclusive means small, poorly fitted or top-dose-only effect, or another doubt; inactive means no such curve, though single readings can be large; an effect the other way counts as inactive or inconclusive.

SMILES	GRP78 ERSR act	G9a inh	VDR inh	ALOX12 inh	Sfp PPTase inh
Cc1c(C#N)c(NC(=O)CSc2nncn2-c2ccccc2)n(Cc2ccco2)c1C	x	x	x	n	x
Cc1ccc2c(COC(=O)COc3ccc(Br)cc3)cc(=O)oc2c1	x	x	x	n	x
O=C(O)c1cc(F)ccc1-c1ccccc1	x	x	x	n	x
Cc1ccc(NC(=O)N2CC(C)OC(C)C2)cc1[N+](=O)[O-] (configuration not stated)	x	x	x	n	x
COc1ccc(OC)c(/C=N/O)c1	x	x	x	n	x
COc1cccc(C(=O)Nc2c(NC3CCCC3)c3ccccc3oc2=O)c1	x	x	x	n	x
O=C(CSc1nc2ccccc2o1)N1CCN(CC(=O)N2CCCC2)CC1	x	x	x	n	x
CCc1cccc(NC(=S)Nc2cccc3ccccc23)c1	n	n	n	44.7µM	n
COc1ccc(N2CCN(S(=O)(=O)c3ccc(-n4cnnn4)c(C)c3)CC2)cc1	n	7.1µM	n	n	n
Cc1nn(Cc2ccc(C(=O)NN)cc2)c(C)c1Cl	n	n	n	n	n
CCOc1cc(/C=C(\C#N)C(=O)Nc2cccc(C(=O)O)c2)ccc1OCc1ccccc1Cl	n	50µM	u	n	u
CCOC(=O)C1CCCN(C(=O)c2[nH]c3ccccc3c2Sc2ccc(Cl)cc2)C1 (configuration not stated)	n	8.91µM	n	n	x
COc1ccc(C(=O)Nc2ccc(C)cc2)cc1S(=O)(=O)NC1CCCC1	x	x	x	n	x
O=C(NC[C@H]1O[C@@H](CO)[C@@H](O)[C@H]1N1CCN(c2ccccn2)CC1)c1ccccc1	x	x	x	n	x
COc1ccc2c(c1)C(n1c(C)ccc1C)C(=O)N2C (configuration not stated)	x	x	x	11.2µM	x
COc1ccc(NC(C)=O)cc1NC(=O)CNC(c1ccc(F)cc1)c1cccs1 (configuration not stated)	x	x	x	n	x
Cc1ccc(N/N=C(\C#N)C(N)=S)c(C)c1	n	10µM	50µM	8.9µM	u
CCCC1=C(C(=O)OCC)C(c2ccc(N(C)C)cc2)n2ncnc2N1 (configuration not stated)	n	44.7µM	n	n	n
COC(=O)c1ccccc1OCCCOc1ccc(C)cc1OC	x	n	x	x	u
CCOc1cc(N2CCOCC2)c(OCC)cc1NC(=O)CSc1nccc(C)n1	n	n	n	n	n
CCC(CC)c1nnc(NC(=O)CS(=O)(=O)c2ccccc2)s1	n	10µM	u	u	50.1µM
CNS(=O)(=O)c1ccc(CCC(=O)Nc2nc(C)c(C)s2)cc1	x	x	x	n	x
CC(=O)/C(=N/Nc1ccccc1[N+](=O)[O-])N1CCCc2ccccc21	n	5.01µM	n	u	n
Cc1cc(C(=O)NC2CC2)c2c(C3CCNC3)noc2n1 (configuration not stated)	x	x	x	n[12.5 µM]	x
CCCc1cnc(C)nc1N1CCN(Cc2ccccc2F)C(CCO)C1 (configuration not stated)	x	x	x	n	x
SMILES	GRP78 ERSR act	G9a inh	VDR inh	ALOX12 inh	Sfp PPTase inh
CCc1ccc(C(=O)N2CCC(Cc3nc(-c4ccc(OC)cc4)no3)CC2)cc1	x	x	x	n	x
O=C(Nc1ccc(Cl)cc1)c1ccc2ncsc2c1	n	45µM	n	x	u
O=C(Nc1ccc(Cl)cc1)c1ccc2c3c(cccc13)CC2	x	x	x	n	x
CCN(CCNC(=O)c1cc2ccccc2oc1=O)c1cccc(C)c1	x	x	x	n	x
O=C(Oc1cccc(C(=S)N2CCCCC2)c1)c1ccccc1	n	u	n	n	n
CC(/C=C/c1ccccc1)=N/NC(=O)c1cnccn1	n	n	n	n	n
COc1ccc(-c2noc3c2-c2nc(-c4c(F)cccc4F)sc2CC3)cc1	n	32µM	n	u	n
COc1cccc(SCC(=O)c2ccc3c(c2)CCC(=O)N3)c1	x	x	x	35µM	x
N#Cc1ccc(CN2CCc3nc(C(=O)Nc4cccc(C(F)(F)F)c4)oc3CC2)cc1	x	x	x	n	x
Cc1ccc(-n2nc(CO)c(C(=O)NCc3ccc4c(c3)OCO4)n2)cc1	x	x	x	n	x
CCCCc1c(C)nc2ccc(OC)cc2c1SCCC(=O)O	n	n	n	45µM	n
O=C(O)[C@@H]1CSC2(CCSC2)N1 (some centres not stated)	x	u	x	x	45µM
COc1cc(NC(=O)N2c3ccccc3Sc3ccccc32)c(C(=O)O)cc1OC	n	x	n	20µM	n
CC(NC(=O)c1nn(C)c(=O)c2ccccc12)c1ccc(Cl)cc1 (configuration not stated)	x	x	x	n	x
Cc1ccc(NC(=O)c2cc(=O)c3ccc(C)c(C)c3o2)cc1Cl	x	x	x	n	x
CC1(C)CC(=O)C2=C(C1)NC1=C(C(=O)c3ccccc31)C2c1ccccc1 (configuration not stated)	n	20µM	n	u	n
O=C(Nc1cccc(F)c1)c1nc2ccccc2nc1N1CCOCC1	x	x	x	n	x
CCCn1c(C)cnc1CCNC(=O)CCC1CCCC1	x	x	x	n	x
COc1ccc(CNC(=O)Cn2ccc3cccc(OC)c32)cc1	x	x	x	n	x
O=[N+]([O-])c1cc(S(=O)(=O)Nc2ccccc2)ccc1N1CCN(c2ccc(O)cc2)CC1	n	5µM	n	25µM	56µM
OCC1(Cc2ccccc2)CCN(C2CCN(c3ccc(F)c(F)c3)CC2)CC1	n	n	n	50.1µM	n
C=CCc1ccc(OCCCCNC(C)CC)c(OC)c1 (configuration not stated)	n	14µM	n	n	n
C=CCn1c(-n2nc(CC)cc2CC)nc2c1c(=O)[nH]c(=O)n2C	x	x	x	n	x
CC(C)(NO)/C(=N/O)c1cccs1	n	7.1µM	n	u	n
Cc1c(C(=O)OCc2ccccc2)[nH]c2c1C(=O)CC(c1ccco1)C2 (configuration not stated)	n	u	n	x	40µM
O=C(NC1CCCC1)C1CCC(Cn2cnnn2)CC1 (configuration not stated)	x	x	x	n	x
CCNCc1ccc(-c2ccc(C(=O)OC)cc2)o1	x	x	x	n	x
CCOC(=O)C(NC(C)=O)C(=O)OCC	x	x	x	n	x
Cc1cc(-c2ccc(N=Cc3sccc3C)c(C)c2)ccc1N=Cc1sccc1C	x	x	x	n	x
